# In PubChem BioAssay (Tox21):
# Results filed as inconclusive are left out. A call without a number means that no potency is given here. A number with no mark means an inactive call. Activity calls are given as the source filed them. Calls come from the whole dose curve; as a rule, active = well fitted curve in the direction sought with a large enough effect in the repeat runs; inconclusive = weak or mixed curves; inactive = no such curve, though single readings can be large; an effect the other way counts as inactive or inconclusive.
# Legend:
# [1] = target: Cytochrome P450 2C19 (Homo sapiens) (UniProt P33261); experiment: Cytochrome P450 Family 2 Subfamily C Member 19 (CYP2C19) small molecule antagonists: luciferase reporter qHTS assay (AID 1671197); note: nearly all actives have a fitted effect of over 65% in size; for activity change, negative = inhibition: series mostly up to about 120 µM
# Summary of the method: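 Quantitative high-throughput screen of the Tox21 library using CYP2C19 with proluciferin substrate. Reaction: NADPH regeneration, 37C, 1 h, after 10 min compound preincubation at room temperature. Readout: luminescence.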
# [2] = target: Cytochrome P450 2C9 (Homo sapiens) (UniProt P11712); experiment: Cytochrome P450 Family 2 Subfamily C Member 9 (CYP2C9) small molecule antagonists: luciferase reporter qHTS assay (AID 1671198); note: nearly all actives have a fitted effect of over 50% in size; for activity change, negative = inhibition: series mostly up to about 120 µM
# Summary of the method: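 CYP2C9 activity was measured with a P450-Glo proluciferin substrate. Enzyme–substrate mix was held with compound for 10 min at room temperature, then NADPH regeneration solution was added for 1 h at 37C. Luciferin product was read as luminescence.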
# [3] = target: Cytochrome P450 1A2 (Homo sapiens) (UniProt P05177); experiment: Cytochrome P450 Family 1 Subfamily A Member 2 (CYP1A2) small molecule antagonists: luciferase reporter qHTS assay (AID 1671199); note: nearly all actives have a fitted effect of over 50% in size; for activity change, negative = inhibition: series mostly up to about 120 µM
# Summary of the method: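 Human CYP1A2 activity measured with a P450-Glo proluciferin substrate; compounds in DMSO preincubated 10 min at room temperature with enzyme-substrate mix, then NADPH regeneration system added for 1 h. Luciferin detection reagent, 20 min, luminescence read.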
# [4] = target: Voltage-gated inwardly rectifying potassium channel KCNH2 (Homo sapiens) (UniProt Q12809); experiment: Human Ether-a-go-go-Related Gene (hERG) channel small molecule antagonists: fluorescence cell-based qHTS assay (AID 1671200); note: nearly all actives have a fitted effect of over 50% in size;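 for activity change, negative = inhibition: hERG-expressing U2OS cells given a thallium stimulus after FluxOR II dye loading; series mostly up to about 77 µM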
# Summary of the method: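 First, 1000 cells per well are seeded and cultured overnight at 37 C. Next, FluxOR II dye is loaded for 1 h at room temperature, protected from light. After 10 more minutes, stimulus is added and fluorescence is read.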
# [5] = target: Cytochrome P450 3A4 (Homo sapiens) (UniProt P08684); experiment: Cytochrome P450 Family 3 Subfamily A Member 4 (CYP3A4) small molecule antagonists: luciferase reporter qHTS assay (AID 1671201); note: nearly all actives have a fitted effect of over 50% in size; for activity change, negative = inhibition: series mostly up to about 120 µM
# Summary of the method: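 Enzyme and proluciferin substrate are mixed with test chemicals for 10 min, then NADPH regeneration system drives turnover for 1 h at room temperature. A detection reagent halts the reaction; luminescence after 20 min gives relative activity.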
# Potency is the fitted concentration of half-maximal effect.
# Sequence of Cytochrome P450 1A2 (Homo sapiens) (P05177 whole entry, looked up): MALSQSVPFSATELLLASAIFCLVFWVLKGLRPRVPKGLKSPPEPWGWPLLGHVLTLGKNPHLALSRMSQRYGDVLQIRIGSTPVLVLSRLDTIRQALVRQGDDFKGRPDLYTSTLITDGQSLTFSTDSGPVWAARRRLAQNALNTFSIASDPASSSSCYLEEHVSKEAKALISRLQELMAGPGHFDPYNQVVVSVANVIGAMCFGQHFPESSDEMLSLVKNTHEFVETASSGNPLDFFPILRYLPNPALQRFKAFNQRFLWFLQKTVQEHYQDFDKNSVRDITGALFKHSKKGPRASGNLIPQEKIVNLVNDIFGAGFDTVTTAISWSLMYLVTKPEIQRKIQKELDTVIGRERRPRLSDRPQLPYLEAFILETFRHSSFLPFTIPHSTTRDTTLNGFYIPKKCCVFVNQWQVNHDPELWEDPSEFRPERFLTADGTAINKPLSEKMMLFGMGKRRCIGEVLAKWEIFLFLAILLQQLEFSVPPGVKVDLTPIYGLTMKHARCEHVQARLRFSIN
# Sequence of Cytochrome P450 3A4 (Homo sapiens) (P08684 whole entry, looked up): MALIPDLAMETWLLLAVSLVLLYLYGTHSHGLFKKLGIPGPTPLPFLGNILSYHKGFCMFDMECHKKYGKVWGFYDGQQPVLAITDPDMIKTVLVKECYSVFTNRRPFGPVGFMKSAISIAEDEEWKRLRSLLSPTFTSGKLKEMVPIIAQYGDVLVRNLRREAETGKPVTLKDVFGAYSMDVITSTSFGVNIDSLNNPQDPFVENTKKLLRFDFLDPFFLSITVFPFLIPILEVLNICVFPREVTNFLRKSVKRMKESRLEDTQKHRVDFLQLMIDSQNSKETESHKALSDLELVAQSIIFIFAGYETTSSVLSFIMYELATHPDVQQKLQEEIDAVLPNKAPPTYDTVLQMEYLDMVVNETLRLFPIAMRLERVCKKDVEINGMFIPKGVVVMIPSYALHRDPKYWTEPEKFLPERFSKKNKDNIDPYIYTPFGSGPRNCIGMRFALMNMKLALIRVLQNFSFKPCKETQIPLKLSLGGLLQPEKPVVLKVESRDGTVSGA
# Sequence of Cytochrome P450 2C9 (Homo sapiens) (P11712 whole entry, looked up): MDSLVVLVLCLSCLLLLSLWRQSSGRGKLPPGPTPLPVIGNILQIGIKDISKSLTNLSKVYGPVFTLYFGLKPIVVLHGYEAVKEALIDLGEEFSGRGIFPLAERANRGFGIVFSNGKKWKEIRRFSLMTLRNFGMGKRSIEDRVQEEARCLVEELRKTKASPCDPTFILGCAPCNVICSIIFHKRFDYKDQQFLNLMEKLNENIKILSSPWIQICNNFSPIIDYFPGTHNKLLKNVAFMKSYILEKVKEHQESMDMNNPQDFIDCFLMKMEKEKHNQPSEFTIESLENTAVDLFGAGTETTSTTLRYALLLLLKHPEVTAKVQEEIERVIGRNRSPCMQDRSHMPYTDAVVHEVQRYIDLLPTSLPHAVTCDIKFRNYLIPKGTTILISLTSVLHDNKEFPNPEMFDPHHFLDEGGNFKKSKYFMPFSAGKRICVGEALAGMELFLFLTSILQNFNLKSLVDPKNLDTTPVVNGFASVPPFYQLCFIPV
# Sequence of Cytochrome P450 2C19 (Homo sapiens) (P33261 whole entry, looked up): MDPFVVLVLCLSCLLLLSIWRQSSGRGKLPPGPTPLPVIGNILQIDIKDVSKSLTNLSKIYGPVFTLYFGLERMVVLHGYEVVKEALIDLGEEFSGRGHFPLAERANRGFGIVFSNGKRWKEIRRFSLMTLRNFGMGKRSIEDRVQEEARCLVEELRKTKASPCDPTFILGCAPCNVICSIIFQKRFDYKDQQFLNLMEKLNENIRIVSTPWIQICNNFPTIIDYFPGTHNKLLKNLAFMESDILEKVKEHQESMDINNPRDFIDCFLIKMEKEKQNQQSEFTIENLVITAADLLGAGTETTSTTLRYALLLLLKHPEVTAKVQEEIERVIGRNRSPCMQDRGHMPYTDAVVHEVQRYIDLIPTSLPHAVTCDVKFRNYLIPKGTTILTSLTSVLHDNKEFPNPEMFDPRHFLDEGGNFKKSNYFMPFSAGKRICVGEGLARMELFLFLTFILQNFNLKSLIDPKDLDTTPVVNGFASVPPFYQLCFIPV
# Sequence of Voltage-gated inwardly rectifying potassium channel KCNH2 (Homo sapiens) (Q12809 whole entry, looked up): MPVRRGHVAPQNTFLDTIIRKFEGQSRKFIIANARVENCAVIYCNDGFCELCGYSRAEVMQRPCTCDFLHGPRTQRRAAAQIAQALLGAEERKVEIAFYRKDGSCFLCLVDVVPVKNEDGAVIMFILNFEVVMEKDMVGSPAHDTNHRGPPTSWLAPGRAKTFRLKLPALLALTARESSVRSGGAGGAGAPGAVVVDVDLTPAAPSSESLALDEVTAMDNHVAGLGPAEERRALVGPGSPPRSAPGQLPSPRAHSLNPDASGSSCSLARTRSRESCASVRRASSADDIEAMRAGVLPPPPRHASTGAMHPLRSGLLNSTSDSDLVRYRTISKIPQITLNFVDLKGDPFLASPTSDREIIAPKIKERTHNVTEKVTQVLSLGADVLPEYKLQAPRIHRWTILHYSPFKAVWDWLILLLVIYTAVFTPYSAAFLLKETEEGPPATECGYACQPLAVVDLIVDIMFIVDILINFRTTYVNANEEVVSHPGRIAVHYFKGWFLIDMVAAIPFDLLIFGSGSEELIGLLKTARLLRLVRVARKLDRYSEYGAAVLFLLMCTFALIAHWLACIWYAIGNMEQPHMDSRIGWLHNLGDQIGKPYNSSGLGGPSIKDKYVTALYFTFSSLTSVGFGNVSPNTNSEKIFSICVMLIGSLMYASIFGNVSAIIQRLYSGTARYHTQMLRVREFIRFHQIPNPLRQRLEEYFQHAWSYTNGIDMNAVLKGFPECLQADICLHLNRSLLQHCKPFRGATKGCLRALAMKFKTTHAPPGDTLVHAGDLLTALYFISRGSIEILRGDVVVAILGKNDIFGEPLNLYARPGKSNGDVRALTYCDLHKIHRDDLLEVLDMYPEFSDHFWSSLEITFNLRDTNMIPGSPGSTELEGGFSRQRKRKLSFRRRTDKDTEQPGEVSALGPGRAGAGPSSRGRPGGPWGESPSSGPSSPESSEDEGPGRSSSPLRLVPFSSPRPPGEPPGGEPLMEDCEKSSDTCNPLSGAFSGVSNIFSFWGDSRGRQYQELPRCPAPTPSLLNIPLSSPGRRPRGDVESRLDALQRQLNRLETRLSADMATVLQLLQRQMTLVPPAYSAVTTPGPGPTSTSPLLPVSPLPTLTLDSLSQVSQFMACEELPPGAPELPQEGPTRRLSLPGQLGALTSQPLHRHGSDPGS
Compound,Potency [1],Potency [2],Potency [3],Potency [4],Potency [5],"activity change, negative = inhibition [1]","activity change, negative = inhibition [4]","activity change, negative = inhibition [5]"
Cc1ccc(C(C)C)cc1O,1.78 µM (active),15.9 µM (active),22.4 µM (active),inactive,–,–,–,–
CN(CC1(C)CCCO1)S(=O)(=O)c1ccc(Cl)c(S(N)(=O)=O)c1 (stereo not drawn),inactive,inactive,inactive,inactive,–,–,–,–
CCc1cc2cc(OC)c(OC)cc2c(Cc2ccccc2)n1,17.4 µM (active),15.5 µM (active),6.45 µM (active),–,–,–,–,–
O=S(=O)(O)C(F)(F)F,inactive,inactive,inactive,inactive,–,–,–,–
CC(=O)O[C@H]1CC[C@@]2(C)C(=CC[C@@H]3[C@@H]2CC[C@]2(C)C(C(C)=O)=CC[C@@H]32)C1,inactive,inactive,inactive,inactive,inactive,–,–,–
CC(C)=CCC[C@](C)(O)[C@@H]1CC=C(C)CC1,5.03 µM (active),31.7 µM (active),39.9 µM (active),–,–,–,–,–
CCCCC(CC)COC(=O)COc1cc(Cl)c(Cl)cc1Cl (stereo not drawn),7.1 µM (active),8.94 µM (active),15.9 µM (active),inactive,6.33 µM (active),–,–,–
O=C1N(c2ccccc2)c2ccccc2C1(Cc1ccncc1)Cc1ccncc1,2.45 µM (active),3.47 µM (active),inactive,inactive,–,–,–,–
O=C(O)CN(CCN(CC(=O)O)CC(=O)O)CCN(CC(=O)O)CC(=O)O,–,inactive,inactive,–,–,49.7% [at 23.6 µM],6.28% [at 15.8 µM],10.1% [at 23.6 µM]
COC(=O)N[C@H](C(=O)N[C@@H](Cc1ccccc1)[C@@H](O)CN(Cc1ccc(-c2ccccn2)cc1)NC(=O)[C@@H](NC(=O)OC)C(C)(C)C)C(C)(C)C,34.7 µM (active),15.5 µM (active),inactive,inactive,–,–,–,–
COc1cc(Cl)ccc1Cl,inactive,inactive,36.3 µM (active),inactive,inactive,–,–,–
O=C(O)C(=O)Cc1c[nH]c2ccccc12,79.6 µM (active),39.9 µM (active),35.6 µM (active),inactive,inactive,–,–,–
CC1=NN(c2cc(Cl)c(S(=O)(=O)O)cc2Cl)C(=O)C1N=Nc1ccc(S(=O)(=O)O)cc1 (stereo not drawn),inactive,inactive,inactive,inactive,inactive,–,–,–
CCOC(=O)COc1ccc2c(c1)CC(NCC(O)c1cccc(Cl)c1)CC2 (stereo not drawn),45.2 µM (active),35.9 µM (active),inactive,1.39 µM (active),inactive,–,–,–
Cc1ccccc1C(=O)Nc1ccc(C(=O)N2CCCC(O)c3cc(Cl)ccc32)c(C)c1 (stereo not drawn),inactive,15.5 µM (active),inactive,inactive,–,–,–,–
CN(CCCN1c2ccccc2CCc2ccccc21)CC(=O)c1ccc(Cl)cc1,3.47 µM (active),15.5 µM (active),11 µM (active),inactive,–,–,–,–
CCNCCO,inactive,inactive,inactive,inactive,inactive,–,–,–
NS(=O)(=O)c1cc(-c2nn[nH]n2)c(NCc2cccs2)cc1Cl,inactive,24.5 µM (active),inactive,inactive,–,–,–,–
CCOc1ccc2nc(N)sc2c1,22.3 µM (active),31.5 µM (active),17.7 µM (active),–,–,–,–,–

Compound,Potency [1],Potency [2],Potency [3],Potency [4],Potency [5],"activity change, negative = inhibition [1]","activity change, negative = inhibition [4]","activity change, negative = inhibition [5]"
CCC(=O)O[C@]1(C(=O)SCF)[C@H](C)C[C@H]2[C@@H]3C[C@H](F)C4=CC(=O)C=C[C@]4(C)[C@@]3(F)[C@@H](O)C[C@@]21C,inactive,4.9 µM (active),inactive,inactive,–,–,–,–
O=C1Nc2ccc([N+](=O)[O-])cc2C1=O,5.63 µM (active),35.5 µM (active),22.4 µM (active),inactive,–,–,–,–
Cc1onc(-c2ccccc2)c1C(=O)Cl,inactive,inactive,inactive,inactive,inactive,–,–,–
CN1CCC[C@@H]1Cc1c[nH]c2ccc(CCS(=O)(=O)c3ccccc3)cc12,inactive,17.4 µM (active),inactive,–,–,–,–,–
OCc1ccccc1O,inactive,inactive,inactive,inactive,inactive,–,–,–
CCOc1ccc(NC(N)=O)cc1,inactive,inactive,35.6 µM (active),inactive,inactive,–,–,–
Cc1cc(NS(=O)(=O)c2ccc(N)cc2)nc(C)n1,inactive,inactive,inactive,inactive,inactive,–,–,–
O=C(O[C@@H](C(=O)O)[C@@H](OC(=O)c1ccccc1)C(=O)O)c1ccccc1,45.6 µM (active),inactive,72.2 µM (active),inactive,inactive,–,–,–
Cc1ccc([N+](=O)[O-])cc1Cl,inactive,inactive,inactive,inactive,inactive,–,–,–
CCOc1ccccc1N,22.3 µM (active),31.5 µM (active),19.9 µM (active),21.7 µM (active),15.8 µM (active),–,–,–
O=[N+]([O-])c1nccn1CO[C@@H](CO)[C@H](O)CO,inactive,inactive,inactive,inactive,inactive,–,–,–
NC(=O)Cc1cccc(C(=O)c2ccccc2)c1N,34.7 µM (active),inactive,15.5 µM (active),inactive,inactive,–,–,–
COc1nc(C)nc(NC(=O)NS(=O)(=O)c2ccccc2OCCCl)n1,inactive,inactive,35.4 µM (active),inactive,–,–,–,–
Cc1c(-c2ccccc2)oc2c(C(=O)OCCN3CCCCC3)cccc2c1=O,inactive,–,–,–,–,–,–,–
Cc1ccsc1C(=CCCN1CCC[C@@H](C(=O)O)C1)c1sccc1C,inactive,inactive,inactive,inactive,–,–,–,–
C=CC(C)(O)CC/C=C(\C)CCC=C(C)C (stereo not drawn),17.8 µM (active),31.7 µM (active),31.7 µM (active),–,–,–,–,–
CC(C)(C)c1ccc(OC(=O)c2ccccc2O)cc1,inactive,31.7 µM (active),39.9 µM (active),inactive,inactive,–,–,–
CCN1CC(CCN2CCOCC2)C(c2ccccc2)(c2ccccc2)C1=O (stereo not drawn),inactive,inactive,inactive,inactive,–,–,–,–
